For 101 compounds, inhibition results are on record in PubChem BioAssay AID463082 (The Scripps Research Institute Molecular Screening Center, 2010).

Out of some 330,000 compounds screened, about 4,900 (1.5%) were called active. The sample holds actives, similar compounds and a random draw of the others, so the mix is not that of the screen. A number with no mark means an inactive call.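 The calls were made as follows: active = inhibition above the mean inhibition across the screen plus 3 SD (cut at about 25% in these data); inactive = the rest.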

Chain of Platelet-activating factor acetylhydrolase (Homo sapiens) (Q13093 whole entry, looked up): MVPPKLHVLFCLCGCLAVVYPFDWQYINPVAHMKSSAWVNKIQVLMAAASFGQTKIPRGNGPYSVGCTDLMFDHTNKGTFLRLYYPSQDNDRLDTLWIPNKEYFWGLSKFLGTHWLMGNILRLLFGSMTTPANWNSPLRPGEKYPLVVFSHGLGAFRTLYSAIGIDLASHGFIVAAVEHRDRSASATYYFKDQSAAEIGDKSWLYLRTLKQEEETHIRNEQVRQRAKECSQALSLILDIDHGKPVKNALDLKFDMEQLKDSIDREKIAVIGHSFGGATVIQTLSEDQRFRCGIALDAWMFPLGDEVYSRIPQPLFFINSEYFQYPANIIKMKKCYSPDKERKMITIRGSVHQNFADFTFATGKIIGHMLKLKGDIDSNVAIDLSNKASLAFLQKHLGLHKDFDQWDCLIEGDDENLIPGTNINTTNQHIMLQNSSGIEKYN

This experiment has as its target Platelet-activating factor acetylhydrolase (Homo sapiens) (UniProt Q13093). As to the kind of experiment: inhibition of plasma PAF acetylhydrolase – biochemical, fluorescence polarization, human, primary screen (AID 463082).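 Also: inhibitors block binding of the rhodamine activity-based probe so polarization drops; 0% = enzyme with DMSO and 100% = wells lacking pPAFAH.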 The following applies: recombinant pPAFAH, FP-rhodamine probe fluorescence polarization; at 3.39 µM; active compounds read high.
In the case of `C/C=C(/C)C(=O)O[C@@H]1c2cc3c(c4c2[C@@]2(CO4)C(=O)C(OC)=C(OC)C=C2C[C@@H](C)[C@H]1C)OCO3`, the inhibition was -0.41%. With `Cc1ccc(C)c(NC(=O)CCC(=O)N/N=C2/CC(=O)CC(C)(C)C2)c1` the figure was 34.2% (active). `COc1ccc(CCNC(=O)Cc2ccc(C)cc2)cc1OC`: the inhibition was 0.86%.

On to `COC(=O)c1c(C)oc(C)c1S(=O)(=O)NCc1ccc(Cl)cc1`, for which the inhibition was -8.68%. Take `CCC(=O)Nc1nnc(S(=O)(=O)N(CC(C)C)c2ccccc2)s1`: the inhibition was 3.99%. With `CN(C)S(=O)(=O)c1cccc(-c2nn(-c3ccccc3)cc2/C=C2\SC(=S)N(CC(=O)O)C2=O)c1` the figure was 38.2% (active). With `COc1ccc(Cn2nnc3c(=O)[nH]c(C4CCN(C(=O)c5ccccc5Cl)CC4)nc32)cc1` the figure was 9.22%; with `Cn1cccc1/C=N/NC(=O)c1ccc(OC(F)(F)C(F)F)cc1`, 6.18%; with `COc1cc(C2C(C#N)=C(N)Oc3n[nH]c(-c4ccccn4)c32)cc(OC)c1OC` (stereo unspecified), 2.74%.

For `Cc1c(C(=O)N/N=C/c2ccccc2)[nH]c2c([N+](=O)[O-])cccc12`, the inhibition was 2.71%.

Regarding `CC(=O)Oc1cccc(N2C(=O)CC(Nc3ccc(N4CCOCC4)cc3)C2=O)c1` (stereo unspecified), the inhibition was 25.3% (active). Then `O=C(Nc1cccc(S(=O)(=O)NC2=NCCC2)c1)C1CCCCC1`, with 3.38%.

`O=C1N[C@H](Cc2c[nH]c3ccccc23)COC(=O)[C@H](Cc2ccc(F)cc2)C/C=C\C[C@H]1CC(=O)N(CCO)Cc1ccccc1`: the inhibition is 21.3%. Then `CC1CCCCC1NC(=O)COC(=O)Cc1ccc(Cl)cc1` (stereo unspecified), with 35.3% (active).

As to `O=C(CN1C(=O)c2ccc([N+](=O)[O-])cc2C1=O)Nc1nnc(C2CC2)s1`, the inhibition is 0.34%. Then `CC(=O)N1CCN(C(=O)c2cc(-c3ccc(C)o3)nc3ccccc23)CC1`, with 41% (active); and `C=CCC[C@H](Cc1ccc(F)cc1)C(=O)OC[C@@H](NC(=O)[C@@H](CC=C)CC(=O)N[C@H](CO)Cc1ccccc1)C(C)(C)C`, with 4.14%.

Take `Cc1ccc(S(=O)(=O)Oc2ccc(/C=N/NC(=O)c3c(Cl)cnn3C)cc2)cc1`: the inhibition is 4.46%.

With `CC1=NNC(=O)C1CCC(=O)N/N=C(\C)c1ccc(Cl)cc1` (stereo unspecified), the inhibition is 3.21%. As to `CCn1c(SCC(=O)N/N=C/c2ccccc2OCC(=O)O)nnc1-c1ccc(C(C)(C)C)cc1`, the inhibition was 11.4%. With `Cc1cc(C)c2nc(SCC(=O)N(C)C3CCS(=O)(=O)C3)cc(C)c2c1` (stereo unspecified) the figure was 4.97%; with `Cc1cc(NC(=O)CSc2nnc(-c3ccco3)n2N)no1`, 1.38%; with `CCCCCCCCCCCCCCCC(=O)OC/C=C(C)/C=C/C=C(C)/C=C/C1=C(C)CCCC1(C)C`, 25.7% (active). Then `Cc1cccc(C)c1NC(=O)CNC(=O)Cc1ccc(Br)cc1`, with 1.92%. With `COC(=O)[C@]1(C)CCC[C@@]2(C)C3CC[C@]4(OC(C)=O)C[C@@]3(CCC21)CC4=NO` (stereo partly specified) the figure was -4.31%. As for `Cc1ccccc1C(=O)Nc1cccc(-c2nnc(SCC(=O)O)n2C)c1`, the inhibition is -1.6%. With `O=C(CN1C(=O)NC2(CCOc3ccccc32)C1=O)Nc1cccc([N+](=O)[O-])c1` (stereo unspecified) the figure was 0.7%. With `COc1ccc2c(-c3ccccc3)cc(SCC(=O)N(C)C3CCS(=O)(=O)C3)nc2c1` (stereo unspecified) the figure was 34% (active); with `C=C(C)CNC(=O)c1ccc(OC2CCN(C(=O)COC)CC2)cc1`, -1.41%. With `Cc1ccnc2nc(C(=O)Nc3nnc(-c4ccccc4)o3)nn12` the figure was 8.88%. Consider `CC1CCCCC1NC(=O)COC(=O)Cc1ccc(Br)cc1` (stereo unspecified), for which the inhibition is 23.6%. For the compound `Fc1ccc(-n2c(Cc3ccccc3)nnc2SCc2nc(-c3ccc(Cl)cc3)no2)cc1`, the inhibition was 8.28%. With `Cc1ccc(-c2nn(-c3ccccc3)cc2/C=C/C(=O)Nc2cccc(S(N)(=O)=O)c2)cc1`, the inhibition was -54.5%. Take `O=C1c2ccccc2NC(c2ccc(-c3cccc(Cl)c3)o2)N1O` (stereo unspecified): the inhibition was 7.56%. On to `Oc1c(Cl)cc(Cl)c(Cl)c1Cc1c(O)c(Cl)cc(Cl)c1Cl`, for which the inhibition is 68.2% (active).

Consider `COc1cccc(NC(=O)NCCN2CCCCC2)c1`, for which the inhibition was 3.86%. With `Cc1ccc(-c2nn(-c3ccccc3)cc2/C=C2\SC(=S)N(CCCCCC(=O)O)C2=O)o1` the figure was 31.3% (active); with `CCc1ccc(-c2nn(-c3ccccc3)cc2CSC(=N)N)cc1`, 3.9%; with `COc1cc2c(C(=O)O)c(C)n(C)c2c2ccccc12`, 8.22%. Regarding `CC(C)CC(=O)Nc1cc(C(F)(F)F)ccc1N1CCOCC1`, the inhibition is -1.9%. Then `O=C(COc1ccc(S(=O)(=O)NCc2ccccc2)cc1)N1CCOCC1`, with 4.78%; and `CCOCCCNC(=O)C(=O)NCCCOCC`, with 7.96%; and `CCCCn1c(N)c(N(CC)C(=O)c2ccccc2C(F)(F)F)c(=O)[nH]c1=O`, with -0.54%. On to `O=[N+]([O-])c1cc(S(=O)(=O)CCCN2CCOCC2)ccc1F`, for which the inhibition is 0.16%. With `COc1cccc(-c2coc3cc4oc(=O)c(CC(=O)O)c(C)c4cc23)c1`, the inhibition is 2.78%.

For `Cc1cccc(C(=O)Nc2ccc(C(=O)/C=C/c3cccs3)cc2)c1`, the inhibition was -9.49%. Take `O=C1NN(c2ccccc2)C(=O)/C1=C/c1ccc(-c2cccc(C(=O)O)c2)o1`: the inhibition was 18.6%. With `COc1cccc(C(=O)N2CCCC(CCC(=O)NCc3ccc(F)c(F)c3)C2)c1` (stereo unspecified) the figure was 1.9%; with `O=C(N/N=C\c1cc(Br)c(Br)o1)C1COc2ccccc2O1` (stereo unspecified), -1.47%. With `CC(C)(C)NC(=O)C(c1ccc(Cl)cc1)N(CCO)C(=O)c1snc(C(N)=O)c1N` (stereo unspecified) the figure was -1.41%; with `CCN(CC)S(=O)(=O)c1ccc(N2CCOCC2)c(NC(=O)C(C)Oc2ccc(F)cc2)c1` (stereo unspecified), 10.3%. With `O=C(COC(=O)c1ccco1)NCc1ccc(Cl)cc1` the figure was 0.66%; with `CCCCOc1ccc(C(=O)NCC(=O)OCC(=O)N2CCN(S(=O)(=O)c3ccc(C)cc3C)CC2)cc1`, 28% (active). Consider `Cc1ccc(S(=O)(=O)NCc2cn3ccsc3n2)c(C)c1`, for which the inhibition is 3.63%. Then `CC[C@]12c3[nH]c4cc(CCC(=O)N(C)C)ccc4c3CCN1C(=O)[C@@H](CC(=O)NCC13CC4CC(CC(C4)C1)C3)C[C@@H]2C(=O)N1CCN(C(=O)C2CC2)CC1`, with 1.87%; and `CC(Oc1ccc(F)cc1F)C(=O)/C=C/N(C)C` (stereo unspecified), with 0.46%; and `Cc1sc2nc(CSCC(=O)NC3CCCCC3)[nH]c(=O)c2c1C`, with 9.75%. Then `COCCNC(=O)/C(C#N)=C/c1cccc(OCc2ccccc2)c1`, with 2.65%; and `CCOc1cccc2c1OC1(CCCCC1)N1N=C(c3cccnc3)CC21` (stereo unspecified), with 8.14%; and `O=C1Cc2cc(S(=O)(=O)Nc3cccc(F)c3)ccc2N1`, with 24.4%.

On to `COc1cc(C(=O)NCC(=O)NCCSc2ccc(Br)cc2)cc(OC)c1OC`, for which the inhibition was 2.53%.

In the case of `Cc1csc(SCC(=O)Nc2sccc2C#N)n1`, the inhibition was 11.3%. With `COc1ccccc1OCCC(=O)OCC(=O)NC(=O)NC(C)(C)C` the figure was 2.65%. With `CCCCOc1ccc(N(CC(=O)NC(C)C)C(=O)CCC(=O)Nc2ccccn2)cc1` the figure was 28.3% (active); with `N#C/C(=C\c1ccc(O)c(O)c1)C(=O)NCc1ccccc1`, 28.2% (active).

Turning to `COc1ccccc1C(=O)Nc1ccnn1C1CCN(C(=O)C(C)(C)C)CC1`, the inhibition is -0.55%. Then `Cc1ccc(-c2noc(CSc3nnc(-c4ccccc4)n3C)n2)cc1`, with 2.63%; and `O=S(=O)(Nc1ncnc2sccc12)c1cccc(F)c1`, with 12.2%. With `COc1ccc(C(=O)/C=C/c2cccnc2)c(OC)c1` the figure was -1.82%; with `COc1cc(CN2CCC(C(N)=O)CC2)ccc1OCc1ccccc1`, 0.32%; with `CC(=O)Nc1ccc(S(=O)(=O)Nc2ccc(N3CCCCC3)cc2)cc1`, 27.6% (active).

Take `Cc1ccc(S(=O)(=O)N2CCN(C(=O)COC(=O)CNC(=O)c3ccc(C(C)(C)C)cc3)CC2)c(C)c1`: the inhibition is 18%. Regarding `CCc1cccc(C)c1NC(=O)COC(=O)CNC(=O)c1cccs1`, the inhibition is -1.56%. For `CCOC(=O)C1C(=O)OC2(CCCC2)C1C(=O)OCC` (stereo unspecified), the inhibition is -0.69%. Turning to `COC(=O)CCCC1=CC2=CC(=O)C(C)(OC(=O)c3cccs3)C(=O)C2=CN1CC(C)C` (stereo unspecified), the inhibition is 5.09%. With `CC(C)NC(=O)C(=O)NCCN1CCN(S(=O)(=O)c2ccc(Cl)cc2)CC1` the figure was 2.1%; with `CCCCNC(=O)C(C)N(CCN(C)C)C(=O)CCCN1C(=O)NC(c2ccc(Cl)cc2)C(C(=O)OCc2ccccc2)=C1C` (stereo unspecified), 8.55%; with `O=C(COC(=O)c1ccc(Oc2ccccc2)cc1)Nc1nnc(-c2ccccc2)o1`, 25% (active).

Take `O=[N+]([O-])c1ncc(Br)cc1Nc1ccccc1`: the inhibition is 0.58%. Then `O=C(Cn1ncc2c3ccccc3n(Cc3ccccc3)c2c1=O)NCc1ccccn1`, with -0.14%.

Turning to `O=C(CN1C(=O)NC2(CCCC2)C1=O)Nc1cc(C(F)(F)F)ccc1N1CCOCC1`, the inhibition was 6.53%.

Turning to `CC(C)N(C(=O)[C@H]1C[C@H](CC(=O)NC(C)(C)C)C(=O)N2CCc3c([nH]c4ccc(Cl)cc34)[C@]12C)C(C)C`, the inhibition is 3.29%.

As to `COc1ccccc1NC(=O)Nc1nnc(Cc2ccc(F)cc2)s1`, the inhibition was 1.88%. With `O=C(N/N=C/c1c[nH]c2ccccc12)c1cc2ccccc2o1` the figure was 15.3%; with `O=C(NCCN1CCOC1=O)C1CCC(=O)N(CCc2ccc(Cl)cc2)C1` (stereo unspecified), 6.31%; with `Cc1snc(SCc2c(F)cccc2Cl)c1C#N`, 24.7% (active). With `Cc1ccc(C(=O)OCC(=O)NC(=O)Cc2ccccc2)c(O)c1` the figure was 5.13%; with `CCN(CC)S(=O)(=O)c1cc([N+](=O)[O-])ccc1NNC(=O)Nc1ccccc1`, 12%. For the compound `O=[N+]([O-])c1ccc(N2CCN(S(=O)(=O)c3ccccc3)CC2)cc1N1CCc2ccccc2C1`, the inhibition is -4.15%. `Cc1ccc(/C=N/NC(=O)c2cc3ccccc3cc2O)o1`: the inhibition was 57.2% (active). With `O=C1C(=O)N(CCCO)C(c2ccccc2)/C1=C(\O)c1ccc(Br)cc1` (stereo unspecified) the figure was 2.67%. Take `O=C(O)c1ccc(N/N=C/c2cn(-c3ccccc3)nc2-c2cccs2)cc1`: the inhibition was 34% (active). Regarding `CCc1cccc2c(=O)c(C(=O)NCCCOC)c[nH]c12`, the inhibition was 3.69%. Then `O=C(Nc1nc(-c2ccco2)c(-c2ccco2)s1)c1ccco1`, with 43% (active); and `COc1ccccc1CNC(=O)COn1nnc2ccc(S(=O)(=O)N3CCOCC3)cc21`, with 2.22%; and `O=C(Nc1ccccc1F)c1ccccc1-c1ccc(C(F)(F)F)cc1`, with 0.76%. In the case of `COc1cccc2c(C)c(C(=O)O)[nH]c12`, the inhibition is 40% (active). Then `COc1ccc(C2=NN(c3nc4ccccc4s3)C(=O)C2)cc1`, with 10.8%; and `CN(CC(=O)NC1CCCC1)S(=O)(=O)c1cnc[nH]1`, with 5.78%. With `O=C(OCCO)c1cc(Cl)c(C(=O)OCCO)cc1Cl` the figure was 1.07%; with `CCOc1ccc(C(C(=O)NCCOC)N(CCOC)C(=O)CCC(=O)Nc2ccccn2)cc1` (stereo unspecified), 5.87%.
